# Data as given in PubChem BioAssay AID652042 (Broad Institute, 2013).
# The campaign covered roughly 1,100 compounds. About 350 (32%) were called active. The list is a sample of the results. Results with a measured potency or affinity are listed apart. A number with no mark means an inactive call. How the calls were made is not given here.
# Test: CEM21 lymphoblast cell cytotoxicity, dose response, cytotoxicity control for viral fusion inhibitor project, CellTiter-Glo luminescence, cherry-picked (AID 652042)
# Conditions: CEM21 cells viability, CellTiter-Glo ATP luminescence, 24 h; series mostly up to 35 µM; activity change, negative = cytotoxicity: at the top concentration
row,SMILES,"activity change, negative = cytotoxicity"
1,CCN1CCN(S(=O)(=O)c2ccc(Cl)c(C(=O)Nc3ccccc3N3CCCC3)c2)CC1,-8.82%
2,O=C(CCC(=O)N1CCN(S(=O)(=O)c2ccc3ccccc3c2)CC1)Nc1cc(Cl)cc(Cl)c1,-20.9%
3,CCCCCCc1nc2ccccc2c(=O)n1NC(=O)c1c(O)c2c(n(CC(C)C)c1=O)CCCC2,-24.4%
4,CC[C@@]12C(=O)N(c3cccc(Br)c3)C(=O)N1[C@H](c1ccc(OC)cc1)[C@@H]1C(=O)N(C(C)(C)C)C(=O)[C@@H]12,-0.201%
5,CN(Cc1ccc(Cl)cc1Cl)C(=O)c1cccc(S(=O)(=O)N2CCN(c3ccccc3)CC2)c1,-6.85%
6,Cc1ccc(C)c(-n2cc(CNCCCn3cccn3)c(-c3ccccc3)n2)c1,-22.4%
7,O=C1NCCN(Cc2cccc(Oc3ccccc3)c2)C1CC(=O)N1CCCCC1 (centres undefined),-2.45%
8,Cc1cc(Cl)c(S(=O)(=O)N2CCCC2)cc1OCC(=O)NC1CCCCC1,-14.6%
9,Cc1cc(Cl)c(S(=O)(=O)N2CCSCC2)cc1OCC(=O)NC1CCCCC1,-7.4%
10,CN(C)CCn1c(=O)n(-c2cccc(Cl)c2)c(=O)c2c3c(sc21)CCCCC3,-6.49%
11,CCC(C)NS(=O)(=O)c1ccc(S(=O)(=O)N2CCCC3(CCCCC3)C2)cc1 (centres undefined),-24.4%
12,O=C(COC(=O)c1ncc(Cl)c(Cl)c1Cl)NCc1cccs1,-5.63%
13,Cc1nc2ccccc2c2c1CC(C(C)(Cl)Br)O2 (centres undefined),-20.6%
14,COc1cc2oc(=O)cc(-c3ccc(-c4ccc(CO)cc4)cc3)c2c(OC)c1OC,-6.13%
15,COc1ccccc1N/C(N)=N/c1nc(CSc2ccc(C)cc2)cc(=O)[nH]1,-3.89%
16,C=CCN=C1NN=C(c2cc(C)n(CCOC)c2C)CS1,-14.8%
17,CN1C(=O)c2cc(NS(=O)(=O)c3ccccc3F)ccc2OC[C@@H]2O[C@H](CC(=O)NC3Cc4ccccc4C3)CC[C@@H]21,-17.1%
18,Cn1c(C(=O)NCCCN2CCN(c3ccccc3F)CC2)cc2c(=O)[nH]c3ccccc3c21,-14%
19,Cc1cccc(/C=N\Nc2cn[nH]c(=O)c2Cl)c1,-9.97%
20,COC(=O)[C@]1(C)N[C@H](CN(C)C(=O)Nc2ccc(Cl)cc2)[C@@H]2C(=O)N(Cc3ccccc3)C(=O)[C@@H]21,-16.4%
21,COc1ccc2[nH]c(=O)c(CN(Cc3cccs3)Cc3nnnn3Cc3ccccc3)cc2c1,-12.9%
22,COCCn1nnnc1CN(CCc1ccccc1)Cc1cc2cc(OC)ccc2[nH]c1=O,-11.6%
23,Cc1cc(NC(=O)CCC(=O)N(C2CC2)C2(C(=O)NC3CCCC3)CCC(C)CC2)no1 (centres undefined),-0.639%
24,CCOC(=O)CN1CCCc2nc(C)c(C)cc21,1.49%

row,SMILES,"activity change, negative = cytotoxicity"
1,Cn1c(SCc2nc(-c3ccc(Cl)cc3)no2)nnc1-c1cccs1,-9.46%
2,CCNc1ncnc2c1cnn2C1CCCO1 (centres undefined),12.2%
3,COc1cc(OC)cc(C(=O)N[C@H](C(=O)NCCc2c[nH]c3ccccc23)C(C)C)c1,-2.28%
4,COc1cc(CNCc2ccc(OC)c3ccccc23)cc(OC)c1OC,-20%
5,N#Cc1c(NCc2ccccc2)ccnc1NCc1cccnc1,-4.41%
6,Cc1nc2ccccc2nc(C)c1=NOCc1cccc(Cl)c1,-18.9%
7,Cc1ccc(C(=O)Nc2cnc3ccccc3c2)cc1,-5.04%
8,COc1ccc(-c2nn(C)c(=O)c3ccccc23)cc1NC(=O)Cn1nc(C)c2ccccc2c1=O,-6.97%
9,COc1ccc(-c2c(C)nn3c(C(F)(F)F)cc(C)nc23)cc1,-1.04%
10,C=CCNc1nc2c(c(=O)n(C)c(=O)n2C)n1CCCCCC,-17.9%
11,O=C(CNC(=O)c1cccc(-n2cccc2)c1)Nc1ccccc1Br,1.95%
12,CC[C@@]12C(=O)N(c3ccc(OC)cc3)C(=O)N1[C@H](c1ccc(Cl)cc1)[C@@H]1C(=O)N(C3CCCCC3)C(=O)[C@@H]12,-14.4%
13,Cn1c(-c2ccc(Cl)cc2)ccc(C#N)c1=O,-9.4%
14,O=S(=O)(NC1CC1)c1ccc(S(=O)(=O)N2CCCc3ccccc32)cc1,-4.92%
15,CC(C)OP(=O)(Nc1cccc2ccccc12)OC(C)C,0.07%
16,Cc1ccc(OCCCCNC(C)c2ccccc2)c(C)c1 (centres undefined),1.82% [at 8 µM]
17,COc1ccccc1CN(C)C(=O)CN1CCN(C(=O)c2cccs2)CC1,2.59%
18,O=C(c1ccccc1F)N1CCN(Cc2cccc(Cl)c2)CC1,2.09%
19,O=C(CCCC(=O)N(c1ccc2c(c1)OCCO2)C(C(=O)NC1CCCCC1)c1ccc(F)cc1)Nc1ccccn1 (centres undefined),-10.3%
20,Nc1ccn([C@@H]2O[C@H](C(=O)NCc3ccc4c(c3)OCO4)[C@@H](O)[C@H]2O)c(=O)n1,4.17%
21,Nc1ccn(C2OC(COC(=O)C34CC5CC(CC(C5)C3)C4)C(O)C2O)c(=O)n1 (centres undefined),-16.5%
22,C[C@@]12CC(=O)NC1N(C(=O)c1cccc(C(F)(F)F)c1)C(c1ccccc1O)C2 (some centres undefined),-1.22%
23,COc1ccc(CC(=O)Nc2cccc(S(=O)(=O)N3CCCCCC3)c2)cc1OC,-20.2%
24,COc1ccc(NS(=O)(=O)c2cccc(C(=O)NNC(=O)CNC(=O)c3ccc(C)cc3)c2)cc1,7.35%

row,SMILES,"activity change, negative = cytotoxicity"
1,CC1CCCC(C)N1CCCNC(=O)c1nn(C)c2c1CSc1ccccc1-2 (centres undefined),-9.73%
2,Cc1cc(N2CCN(c3nc4ccccc4s3)CC2)n2ncnc2n1,-7.99%
3,Cc1cccc(C)c1NC(=O)CCCSc1nnc(-c2ccc(Cl)cc2)n1-c1ccccc1,-11.4%
4,O=C(NCc1ccco1)c1ccc(Cn2c(=O)c3ccccc3n(Cc3cccc(Cl)c3)c2=O)cc1,0.124%
5,Cc1cc(C(=O)N2CCC(C(=O)O)CC2)c(C(F)(F)F)o1,5.05%
6,COc1ccc(-c2cn[nH]c2N)c(OC)c1,4.04%
7,O=C(Nc1cccc(C(F)(F)F)c1)c1ccc(Cn2cc(Br)cn2)o1,-15.6%
8,CCN(C1CCCCC1)S(=O)(=O)c1ccc(S(=O)(=O)N(CC(=O)Nc2ccccc2)C2CC2)cc1,-5.49%
9,Cc1cc(Nc2cccc(C(F)(F)F)c2)cc(=O)n1-c1cccc(C(F)(F)F)c1,-34.1%
10,O=C(Nc1ccc(Cl)cc1)Nc1cccc(C(=O)O)c1,7.42%
11,CCN(C[C@H]1N[C@@](CC)(C(=O)OC)[C@H]2C(=O)N(Cc3ccccc3)C(=O)[C@@H]12)S(=O)(=O)c1ccc(C(F)(F)F)cc1,-8.59%
12,CCCCS(=O)(=O)N1CCN(C(=O)C(=O)c2cccc(C(F)(F)F)c2)CC1,1.68%
13,CCN(CC)S(=O)(=O)c1cccc(S(=O)(=O)c2cccc(S(=O)(=O)N(CC)CC)c2)c1,-22.7%
14,O=C(NC1CCCCC1)C(c1ccc(Cl)cc1)N(C(=O)c1cnccn1)c1ccc2c(c1)OCO2 (centres undefined),-11.4%
15,COc1ccc(N2CCn3c2nc2c3c(=O)n(CCCc3ccccc3)c(=O)n2C)c(OC)c1,-7.02% [at 16 µM]
16,CCN1C(=O)[C@H]2[C@@H](c3ccc(C(F)(F)F)cc3)N[C@]3(CCCN(Cc4ccccc4)C3=O)[C@H]2C1=O,4.84%
17,CCC(C(=O)c1ccccc1)N(C(=O)c1ccccc1Cl)N1C(=O)C2C3C=CC(C3)C2C1=O (centres undefined),-9.04%
18,CC[C@@]1(C(=O)OC)N[C@H](CN(C)S(=O)(=O)c2ccc(-c3ccccc3)cc2)[C@@H]2C(=O)N(Cc3ccccc3)C(=O)[C@@H]21,-0.287%
19,O=C(Cc1ccc(Cl)cc1Cl)Nc1ccncc1,-8.97%
20,CCN(C[C@H]1N[C@@](CC)(C(=O)OC)[C@H]2C(=O)N(Cc3ccccc3)C(=O)[C@@H]12)C(=O)Nc1ccc(Cl)cc1,-25.8%
21,CCN(CC)C(=O)c1ncn2c1C(=O)NC[C@@H]2C,5.12%
22,CCc1ccc2[nH]c(=O)c(C(c3nnnn3Cc3ccc(OC)cc3)N3CCOCC3)cc2c1 (centres undefined),-0.785%
23,Cc1ccc(C(=O)Nc2cccc(C(=O)O)c2)cc1,-22.5%
24,CCc1nnc(NC(=O)[C@@H](NC(=O)c2cccc(S(=O)(=O)N(CC)CC)c2)C(C)C)s1,0.838%

row,SMILES,"activity change, negative = cytotoxicity"
1,COc1ccc(C2N(S(=O)(=O)c3ccc(C)cc3)CCN2S(=O)(=O)c2ccc(C)cc2)cc1,-2.09%
2,Cc1ccccc1S(=O)(=O)N1C[C@H]2[C@H]3C(=O)N(C4CCCCC4)C(=O)[C@H]3CC(=O)[C@H]2[C@@H]1c1ccc(Cl)cc1,-7.17%
3,O=C(NCc1cccnc1)c1c[nH]c2cc3c(cc2c1=O)OCCO3,-13.7%
4,CC[C@@]1(C(=O)OC)N[C@H](CN(C)C(=O)c2ccc(C(C)(C)C)cc2)[C@@H]2C(=O)N(Cc3ccccc3)C(=O)[C@@H]21,-13.2%
5,N#Cc1ccc(CSc2nnc(COc3ccccc3)n2-c2ccccc2)cc1,-4.88%
6,Cc1cc(C(=O)CN2C(=O)c3ccccc3S2(=O)=O)c(C)n1C(C)C,-3.53%
7,O=C(Nc1ccc(S(=O)(=O)N2CCN(Cc3ccccc3)CC2)cc1)c1cnccn1,-15.6%
8,O=C(Nc1nc(-c2ccc3c(c2)OCO3)cs1)c1ccncc1,-8.69%
9,Cc1ccc2c(CN3CCN(S(=O)(=O)c4ccc5c(c4)OCCO5)CC3)cc(=O)oc2c1C,-21.9%
10,Cc1ccc(N2C(=O)CC(c3ccsc3)C3=C2CC(C)(C)CC3=O)cc1 (centres undefined),-14.1%
11,CCN(CC)c1ncnc2ccc(Br)cc12,-3.25%
12,O=C(N/N=C/c1sc(N2CCOCC2)nc1-c1ccccc1)c1cccc(S(=O)(=O)N2CCOCC2)c1,-26.1%
13,O=S(=O)(Nc1nc2ccccc2nc1Nc1cccc(S(=O)(=O)N2CCCCC2)c1)c1ccccc1,-23.7%
14,CC(=O)OC1c2ccccc2C(=O)N1c1ccccc1C (centres undefined),3.07%
15,O=C1COc2ccc(-c3csc(=Nc4ccc(OC(F)F)cc4)n3CC3CCCO3)cc2N1 (centres undefined),-19.3%
16,COc1ccc(NC(=O)C2(C)CCN2Cc2ccccc2OC(F)F)cc1OC (centres undefined),-13.7%
17,CC1(C(=O)NCc2cccc3ccccc23)CCN1Cc1ccc(-c2ccccc2)o1 (centres undefined),-14.3%
18,CC(=O)C1=C(C)N(Cc2ccc(Cl)cc2)C(=S)NC1c1cccc(Br)c1 (centres undefined),-3.5%
19,C[C@H](CO)N1C[C@H](C)[C@H](CN(C)S(=O)(=O)c2cccs2)Oc2ccc(NC(=O)C3CCCCC3)cc2CC1=O,-7.83%
20,CCCC#Cc1ccc2c(c1)O[C@@H](CN(C)S(=O)(=O)c1cccc(F)c1)[C@@H](C)CN([C@H](C)CO)S2(=O)=O,-13.9%
21,C[C@H](CO)N1C[C@H](C)[C@@H](CN(C)C(=O)NC2CCCCC2)Oc2c(cccc2N(C)C)C1=O,11.2%
22,CCCC#Cc1ccc2c(c1)O[C@@H](CN(C)S(=O)(=O)c1cccc(F)c1)[C@@H](C)CN([C@@H](C)CO)S2(=O)=O,-24.3%
